Measured values taken from PubChem BioAssay (Tox21).
Where “and” joins values, the source holds several entries; their conditions need not be identical. Equal values may be shown once. Records with an inconclusive call do not appear. Where a call stands in place of a potency, no number is given. A structure can be active in one record and inactive in another. Calls of active or inactive are those of the source. Calls come from the whole dose curve; as a rule, active = well fitted cell-killing curve with a large enough effect in the repeat runs; inconclusive = weak or mixed curves, or effect the other way; inactive = flat fitted curve, though single readings scatter.

Test: qHTS assay to identify small molecule that activate the aryl hydrocarbon receptor (AhR) signaling pathway - cell viability counter screen (AID 743086); note: nearly all actives have a fitted effect of over 45% in size;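 for viability change, negative = cytotoxic: HepG2 liver cells carrying the AhR DRE luciferase reporter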
Conditions: HepG2-AhR-luc viability, CellTiter-Fluor, 24 h; series mostly up to 70.3 µM
Source text: U.S. Tox21 Program National Center for Advancing Translational Sciences [NCATS] NIH Chemical Genomics Center [NCGC] U.S. Environmental Protection Agency [EPA] National Institutes of Environmental Health Sciences [NIEHS] National Toxicology Program [NTP] U.S. Food and Drug Administration [FDA] Tox21 Assay overview: The Aryl hydrocarbon Receptor (AhR), a member of the family of basic helix-loop-helix transcription factors, is crucial to adaptive responses to environmental changes. AhR mediates cellular responses to environmental pollutants such as aromatic hydrocarbons through induction of phase I and II enzymes but also interacts with other nuclear receptor signaling pathways A cell based HepG2-AhR-luc assay (HG2L7.5c1 cell line, developed by Dr. Michael S. Denison, University of California at Davis) was used to assess the activation of AhR. HepG2 (human hepatocellular carcinoma) cells were stably transfected with an Ah receptor-responsive firefly luciferase reporter gene plasmid containing 20 dioxin responsive elements and luciferase reporter gene. Increased luciferase activity can be used to identify the compounds that induce AhR activation. The cytotoxicity of the compounds screened against the HepG2-AhR-luc cell line was tested in parallel by measuring the cell viability using CellTiter-Fluor assay in the same wells.
Tox21 Assay Protocol Summary: 4000 cells in 5 uL/well were dispensed into white wall/solid bottom 1536-well plates using a Multidrop Combi (Thermo Fisher Scientific Inc., Waltham, MA) dispenser. After the assay plates were incubated at 37C for 5 h, 23 nL of compound or DMSO vehicle was transferred to the assay plates by a pintool station (Kalypsys, San Diego, CA). The plates were incubated at 37C for 24 hr. For cell viability measurement, 1 ul/well of CellTiter-Fluor reagent (Promega, Madison, WI) was added into the assay plates using a Flying Reagent Dispenser (FRD) (Aurora Discovery, CA),and then the assay plates were incubated at 37C for 30 min. The fluorescence intensity in the plates was measured using a ViewLux plate reader (PerkinElmer, Shelton, CT), followed by the addition of 4 uL of ONE-Glo Luciferase Assay reagent (Promega) using an FRD (Aurora Discovery). After the assay plates were incubated at room temperature for 30 min, luminescence intensity was measured using a ViewLux plate reader (Perkin Elmer).
Potency is the fitted concentration of half-maximal effect.

SMILES	Potency	viability change, negative = cytotoxic
Nc1nc(N)c(N)c(N)n1	inactive	–
Clc1c(Cl)c(Cl)c(Cl)c(Cl)c1Cl	–	3.05% [at 8.47 µM] (inactive)
CCCCCON=O	inactive	–
ClC(Cl)C(Cl)(Cl)Cl	inactive	–
CCC(C)Br (stereo not given)	inactive	–
CNC(=O)CSP(=O)(OC)OC	inactive	–
C#CC1(O)CCCCC1	inactive	–
NC1CCC(CC2CCC(N)CC2)CC1 (stereo not given)	inactive	–
O.O.O.O.O.O.O=S(=O)([O-])[O-].[Ni+2]	inactive	–
CCC(C)c1cccc(C(C)CC)c1O (stereo not given)	inactive	–
Cc1ccccc1OP(=O)(Oc1ccccc1C)Oc1ccccc1C	inactive	–
Clc1ccc(C2(Cn3cncn3)OCCO2)c(Cl)c1	inactive	–
c1cc[n+]2c(c1)-c1cccc[n+]1CC2	inactive	–
CN/C(=N\[N+](=O)[O-])NCc1cnc(Cl)s1	inactive	–
CC(=O)[O-].CC(=O)[O-].CC(=O)[O-].[Sb+3]	–	5.29% [at 8.47 µM] (inactive)
CC(C)NCC(O)c1ccccc1Cl (stereo not given)	inactive	–
CCC(OC(C)=O)C(CC(C)NC)(c1ccccc1)c1ccccc1 (stereo not given)	69.2 µM (active)	–
OCC(Br)CBr (stereo not given)	inactive	–
O=[N+]([O-])C(Br)Br	inactive	–
[F][Sn]([c]1ccccc1)([c]1ccccc1)[c]1ccccc1	3.86 µM (active)	–

SMILES	Potency	viability change, negative = cytotoxic
CC(Cc1ccc(O)cc1)NCC(O)c1cc(O)cc(O)c1 (stereo not given)	inactive	–
CN(C)C(=S)SSC(=S)N(C)C	inactive and 154 nM (active)	–
CCCCCCCCCCCCCCn1cc[n+](C)c1	34.4 µM (active)	–
CC(C)(C)c1ccc(OP(=O)(Oc2ccccc2)Oc2ccccc2)cc1	inactive	–
[Cl][Hg][c]1ccccc1	5.45 µM (active)	–
CCN(CC)C(=S)S	inactive and 19.2 µM (active) and 30.6 µM (active)	–
CC(C)c1c(CN(C)C(C)Cc2ccccc2)n(C)n(-c2ccccc2)c1=O (stereo not given)	inactive	–
CCN(CC)CCc1c[nH]c2ccccc12	inactive	–
Oc1ccc(Cl)c(Cl)c1	inactive	–
N#CC(C#N)=NNc1cccc(Cl)c1	15.4 µM (active)	–
CC1CCCC1	inactive	–
CC(C)=CC1C(C(=O)OC(C#N)c2cccc(Oc3ccccc3)c2)C1(C)C (stereo not given)	inactive	–
O=C(O)[C@H](O)[C@@H](O)C(=O)O	inactive	–
Nc1cc(Cl)ccc1Cl	inactive	–
[O]=[Cr](=[O])([OH])[O][Cr](=[O])(=[O])[OH]	inactive	–
COP(=O)(OC)Oc1ccc([N+](=O)[O-])cc1	inactive	–
CN(C)c1ccc(N)cc1	66.9 µM (active)	–
Nc1nc(N)nc(Cl)n1	inactive	–
C[C@]12C/C(=C/O)C(=O)C[C@@H]1CC[C@@H]1[C@@H]2CC[C@@]2(C)[C@H]1CC[C@]2(C)O	inactive	–
COC(=O)C(C)N(C(=O)c1ccco1)c1c(C)cccc1C (stereo not given)	inactive	–
